This is part of a sample that, as a whole, favours compounds with a hit. Of some 79,000 tested, about 15% had one in any assay. Active and inactive are the calls of the source. No stated cut-off is given here; in the data, active means growth inhibition above about 70%; inactive means the rest.
What was measured:
[1] = NCI Yeast Anticancer Drug Screen. Data for the rad52 strain (AID 147);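 further: 0% = growth of vehicle-treated control cultures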; settings: S. cerevisiae rad52 mutant growth inhibition, active compounds read high
Method in brief: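 Here a repair-compromised yeast strain receives each compound; its growth is then quantified and normalised to vehicle-only controls.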

[2] = NCI Yeast Anticancer Drug Screen. Data for the wt1 strain (AID 149);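 further: 0% = growth of vehicle-treated wt1 cultures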; settings: S. cerevisiae wt1 strain (SPY 50644) growth inhibition, active compounds read high
Method in brief: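 Readout: yeast growth inhibition, normalised to vehicle controls, in the wt1 strain exposed to test compounds.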

[3] = NCI Yeast Anticancer Drug Screen. Data for the rad50EPP+ strain (AID 151);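 further: 0% = growth of vehicle-treated control cultures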; settings: S. cerevisiae rad50 mutant strain, active compounds read high
Method in brief: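 Read-out is yeast growth inhibition relative to vehicle; cells used were the rad50EPP+ strain.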

[4] = NCI Yeast Anticancer Drug Screen. Data for the mgt1 strain (AID 153); settings: S. cerevisiae mgt1 mutant growth inhibition, active compounds read high
Method in brief: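 Measured: inhibition of mgt1 yeast growth by compound, normalized to vehicle-treated cultures.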

[5] = NCI Yeast Anticancer Drug Screen. Data for the rad50 strain (AID 155);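 further: 0% = growth of vehicle-only cultures of the same strain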; settings: S. cerevisiae rad50 strain growth inhibition, active compounds read high
Method in brief: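 Compounds were tested on a yeast strain with an engineered DNA damage repair alteration; the reported value is growth inhibition normalised to vehicle treatment.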

[6] = NCI Yeast Anticancer Drug Screen. Data for the mec2-1 strain (AID 157); settings: S. cerevisiae mec2-1 strain, active compounds read high
Method in brief: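 Using mec2-1 yeast: add compound, measure growth, express inhibition versus vehicle-treated cultures.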

[7] = NCI Yeast Anticancer Drug Screen. Data for the rad14 strain (AID 159);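 further: 0% = growth of vehicle-treated control cultures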; settings: S. cerevisiae rad14 strain growth inhibition, active compounds read high
Method in brief: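 Compound-treated yeast with a defined DNA-repair lesion; growth inhibition normalised to vehicle-treated cultures.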

[8] = NCI Yeast Anticancer Drug Screen. Data for the sgs1 mgt1 strain (AID 161);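 further: 0% = growth of cultures given vehicle only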; settings: S. cerevisiae sgs1 mgt1 strain, active compounds read high
Method in brief: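 This yeast growth screen uses a strain with defined DNA-repair lesions; compound-treated growth is compared with vehicle-treated growth.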

[9] = NCI Yeast Anticancer Drug Screen. Data for the CLN2oe strain (AID 163);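 further: 0% = growth of vehicle-only control cultures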; settings: S. cerevisiae CLN2oe strain, active compounds read high
Method in brief: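 Whole-cell yeast growth assay. A strain engineered for altered cell-cycle control received compound, and inhibition relative to vehicle-treated cultures was recorded.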

[10] = NCI Yeast Anticancer Drug Screen. Data for the cln2 rad14 strain (AID 165);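 further: 0% = growth equal to vehicle treated cultures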; settings: S. cerevisiae cln2 rad14 strain, active compounds read high
Method in brief: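 Yeast strain cln2 rad14, bearing defects in cell cycle control and DNA repair, serves as the test system; values reflect growth inhibition compared with vehicle.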

[11] = NCI Yeast Anticancer Drug Screen. Data for the bub3 strain (AID 167); settings: S. cerevisiae bub3 mutant strain, active compounds read high
Method in brief: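 Growth of a checkpoint-deficient yeast mutant is measured after compound exposure. Values represent inhibition relative to vehicle.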

[12] = NCI Yeast Anticancer Drug Screen. Data for the wt2 strain (AID 169);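 further: 0% = growth of vehicle-treated yeast cultures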; settings: S. cerevisiae wt2 strain growth inhibition, active compounds read high
Method in brief: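 Treated yeast vs. vehicle-treated yeast: growth inhibition determined.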

[13] = NCI Yeast Anticancer Drug Screen. Data for the mlh1 strain (AID 171);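 further: 0% = growth of vehicle-treated control cultures of the same strain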; settings: S. cerevisiae mlh1 strain growth inhibition, active compounds read high
Method in brief: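 A yeast strain with a defined genetic lesion serves as the test organism. Cultures receive compound or vehicle, and growth is measured.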

[14] = NCI Yeast Anticancer Drug Screen. Data for the sgs1 strain (AID 173);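 further: 0% = growth of vehicle-only control cultures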; settings: S. cerevisiae sgs1 mutant, active compounds read high
Method in brief: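 A genetically defined yeast mutant is incubated with the test compound, and its growth is compared to that of the same strain given vehicle.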

[15] = NCI Yeast Anticancer Drug Screen. Data for the mlh1 rad18 strain (AID 175); settings: S. cerevisiae mlh1 rad18 strain growth inhibition, active compounds read high
Method in brief: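 Steps: expose repair-defective yeast to compound; measure growth; express inhibition against vehicle-treated controls.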

[16] = NCI Yeast Anticancer Drug Screen. Data for the rad18 strain (AID 177); settings: S. cerevisiae rad18 mutant growth inhibition, active compounds read high
Method in brief: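 Measured value is growth inhibition of a yeast strain bearing a DNA repair alteration, referenced to vehicle-treated cells.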

[17] = at 5.0 µM (retest, dose inferred, filed as 0.5)
[18] = at 50.0 µM (retest, dose inferred, filed as 5.0)

Measured: growth inhibition

C(CCSC1=NCCN1)CSC1=NCCN1 (tested in a mixture with another compound)
inactive: [1]; at 1.2 µM 20% | [1]; at 3.7 µM 39% | [2]; at 1.2 µM -3% | [2]; at 3.7 µM 9% | [2]; at 11.0 µM 41% | [3]; at 1.2 µM 30% | [3]; at 3.7 µM 46% | [4]; at 1.2 µM -2% | [4]; at 3.7 µM 18% | [5]; at 1.2 µM 21% | [5]; at 3.7 µM 44% | [5]; [17] 59% | [6]; at 1.2 µM 5% | [6]; at 3.7 µM 28% | [6]; [17] 43% | [7]; at 1.2 µM 5% | [7]; at 3.7 µM 27% | [9]; at 1.2 µM -5% | [9]; at 3.7 µM 6% | [9]; at 11.0 µM 29% | [10]; [17] 16% | [11]; at 1.2 µM -8% | [11]; at 3.7 µM 12% | [11]; [17] 5% | [12]; at 1.2 µM -2% | [12]; at 3.7 µM 10% | [12]; at 11.0 µM 63% | [13]; at 1.2 µM 5% | [13]; at 3.7 µM 20% | [14]; at 1.2 µM 11% | [14]; at 3.7 µM 35% | [16]; at 1.2 µM 26% | [16]; at 3.7 µM 52%
active: [1]; at 11.0 µM 79% | [1]; at 33.0 µM 99% | [1]; at 100.0 µM 99% | [2]; at 33.0 µM 99% | [2]; at 100.0 µM 99% | [3]; at 11.0 µM 78% | [3]; at 33.0 µM 73% | [3]; at 100.0 µM 99% | [4]; at 11.0 µM 89% | [4]; at 33.0 µM 99% | [4]; at 100.0 µM 98% | [5]; at 11.0 µM 83% | [5]; at 33.0 µM 99% | [5]; [18] 98% | [5]; at 50.0 µM 99.2% | [5]; at 100.0 µM 98% | [6]; at 11.0 µM 94% | [6]; at 33.0 µM 99% | [6]; [18] 99% | [6]; at 50.0 µM 99.5% | [6]; at 100.0 µM 99% | [7]; at 11.0 µM 99% | [7]; at 33.0 µM 99% | [7]; at 100.0 µM 99% | [8]; [17] 73% | [8]; [18] 99% | [8]; at 50.0 µM 99.5% | [9]; at 33.0 µM 97% | [9]; at 100.0 µM 98% | [10]; [18] 98% | [10]; at 50.0 µM 97.6% | [11]; at 11.0 µM 94% | [11]; at 33.0 µM 99% | [11]; [18] 98% | [11]; at 50.0 µM 99% | [11]; at 100.0 µM 98% | [12]; at 33.0 µM 99% | [12]; at 100.0 µM 99% | [13]; at 11.0 µM 83% | [13]; at 33.0 µM 99% | [13]; at 100.0 µM 98% | [14]; at 11.0 µM 86% | [14]; at 33.0 µM 99% | [14]; at 100.0 µM 99% | [15]; [17] 77% | [15]; [18] 98% | [15]; at 50.0 µM 99% | [16]; at 11.0 µM 91% | [16]; at 33.0 µM 99% | [16]; at 100.0 µM 99%

CCCCN(CCCC)CCSc1ccc(Cl)cc1
active: [1]; at 100.0 µM 95% | [2]; at 100.0 µM 93% | [4]; at 100.0 µM 73% | [5]; at 50.0 µM 87.3% | [5]; at 100.0 µM 96% | [6]; at 50.0 µM 94.7% | [6]; at 100.0 µM 92% | [7]; at 100.0 µM 92% | [8]; [18] 70% | [8]; at 50.0 µM 82.4% | [10]; at 50.0 µM 79.4% | [11]; at 50.0 µM 94.5% | [11]; at 100.0 µM 92% | [12]; at 100.0 µM 97% | [13]; at 100.0 µM 91% | [14]; at 100.0 µM 95% | [15]; [18] 80% | [15]; at 50.0 µM 88.2% | [16]; at 100.0 µM 89%
inactive: [1]; at 1.2 µM -6% | [1]; at 3.7 µM -13% | [1]; at 11.0 µM -10% | [1]; at 33.0 µM 16% | [2]; at 1.2 µM -1% | [2]; at 3.7 µM 7% | [2]; at 11.0 µM 12% | [2]; at 33.0 µM 31% | [3]; at 1.2 µM -10% | [3]; at 3.7 µM -20% | [3]; at 11.0 µM 13% | [3]; at 33.0 µM 35% | [3]; at 100.0 µM 55% | [4]; at 1.2 µM -4% | [4]; at 3.7 µM -8% | [4]; at 11.0 µM -5% | [4]; at 33.0 µM -5% | [5]; at 1.2 µM -18% | [5]; at 3.7 µM -20% | [5]; [17] 2% | [5]; at 11.0 µM -15% | [5]; at 33.0 µM 28% | [5]; [18] 18% | [6]; at 1.2 µM -5% | [6]; at 3.7 µM -5% | [6]; [17] 3% | [6]; at 11.0 µM -7% | [6]; at 33.0 µM -8% | [6]; [18] 66% | [7]; at 1.2 µM 3% | [7]; at 3.7 µM -5% | [7]; at 11.0 µM 0% | [7]; at 33.0 µM 12% | [8]; [17] 2% | [9]; at 1.2 µM -12% | [9]; at 3.7 µM -12% | [9]; at 11.0 µM -13% | [9]; at 33.0 µM -11% | [9]; at 100.0 µM 59% | [10]; [17] 0% | [10]; [18] 4% | [11]; at 1.2 µM -9% | [11]; at 3.7 µM -5% | [11]; [17] 5% | [11]; at 11.0 µM -7% | [11]; at 33.0 µM 3% | [11]; [18] 43% | [12]; at 1.2 µM -5% | [12]; at 3.7 µM 3% | [12]; at 11.0 µM 13% | [12]; at 33.0 µM 45% | [13]; at 1.2 µM -14% | [13]; at 3.7 µM -11% | [13]; at 11.0 µM -9% | [13]; at 33.0 µM 17% | [14]; at 1.2 µM -10% | [14]; at 3.7 µM -7% | [14]; at 11.0 µM 10% | [14]; at 33.0 µM 42% | [15]; [17] 3% | [16]; at 1.2 µM -8% | [16]; at 3.7 µM -11% | [16]; at 11.0 µM -7% | [16]; at 33.0 µM 2%

Source: PubChem BioAssay (NCI)
